In PubChem BioAssay (Tox21):
Inconclusive results are not listed. Calls of active or inactive are those of the source. Calls follow the shape of the dose curve; as a rule, active = well fitted cell-killing curve with a large enough effect in the repeat runs; inconclusive = weak or mixed curves, or effect the other way; inactive = no such curve, though single readings can be large or run the other way.

test: qHTS assay for small molecule activators of the heat shock response signaling pathway - cell viability counter screen (AID 743209); conditions: HSE-bla HeLa viability, CellTiter-Glo luminescence, 5 h; series mostly up to 62.6 µM; also: nearly all actives have a fitted effect of over 50% in size
Source text: U.S. Tox21 Program National Center for Advancing Translational Sciences [NCATS] NIH Chemical Genomics Center [NCGC] U.S. Environmental Protection Agency [EPA] National Institutes of Environmental Health Sciences [NIEHS] National Toxicology Program [NTP] U.S. Food and Drug Administration [FDA] Tox21 Assay Overview: Various chemicals, environmental and physiological stress conditions may lead to the activation of heat shock response/ unfolded protein response (HSR/UPR). There are three heat shock transcription factors (HSFs) (HSF-1, -2, and -4) mediating transcriptional regulation of the human HSR. To identify the compounds that activate HSR signaling, HSE-bla HeLa cell line (Invitrogen, Carlsbad, CA, USA) containing a beta-lactamase reporter gene under the control of the heat shock response elements was used to screen Tox21 10K compound library. The cytotoxicity of the Tox21 compound library against the HSE-bla HeLa cell line was tested in parallel by measuring the cell viability using CellTiter-Glo assay (Promega, Madison, WI) in the same wells.
Tox21 Assay Protocol Summary: The CellSensor HSE-bla HeLa cells (Invitrogen, Carlsbad, CA, USA) were dispensed at 1500 cells/6uL/well into 1536-well black wall/clear bottom plates using a Multidrop combi (Thermo Fisher Scientific, Waltham, MA) dispenser. After the assay plates were incubated at 37 C and 5% CO2 overnight, 23 nL of compounds dissolved in DMSO, positive controls or DMSO only was transferred to the assay plate by a Pintool station (Kalypsys, San Diego, CA). The plates were incubated at 37 C for 5 h. After 1 uL of LiveBLAzerTM B/G FRET substrate was added using a Flying Reagent Dispenser (FRD, Beckman Coulter, Indianapolis, IN, USA), the plates were incubated at room temperature for 2.5 h, and fluorescence intensity was measured by an Envision plate reader (PerkinElmer, Shelton, CT). For cell viability readout that measures cytotoxicity, 3 ul/well of CellTiter-Glo reagent was added into the assay plates using a FRD. After 30 min incubation at room temperature, the luminescence intensity in the plates was measured using a ViewLux (PerkinElmer) plate reader.
% is scaled to controls: 0 for no effect and ±100 for the full control effect.

Structure (SMILES) | outcome | activity change, negative = cytotoxicity
c1ccccc1 | inactive | 
C=CCOc1cc(Cl)ccc1C(=O)NCCN(CC)CC | inactive | 
Nc1ccc(C(=O)OCC(O)CO)cc1 (stereo not given) | inactive | 
CCCCC(C)C(=O)O (stereo not given) | inactive | 
Cn1c(=O)c2c(ncn2CC2OCCO2)n(C)c1=O | inactive | 
C1CCN2C[C@@H]3C[C@@H](CN4CCCC[C@@H]34)[C@H]2C1 | inactive | 
CCCCOC(=O)C(=O)OCCCC | inactive | 
CCC(C)(C)C1CCC(=O)CC1 | inactive | 
CCCCCCCCCCCCC1CO1 (stereo not given) | inactive | 
CCOC(=O)C(=O)c1csc(NC=O)n1 | inactive | 
CN[C@@H]1[C@@H](O)[C@@H](O[C@@H]2[C@H](O)[C@H](O[C@H]3OC(CN)=CC[C@H]3N)[C@@H](N)C[C@H]2N)OCC1(C)O (stereo not given in full) | inactive | 
CC(Cl)COP(=O)(OCC(C)Cl)OCC(C)Cl (stereo not given) | inactive | 
O=C(O)Cc1cccc(-c2cc(CCCCCCc3ccc(O[C@H]4O[C@H](CO)[C@@H](O)[C@H](O)[C@@H]4O)c(-c4cccc(CC(=O)O)c4)c3)ccc2O[C@H]2O[C@H](CO)[C@@H](O)[C@H](O)[C@@H]2O)c1 |  | -0.941% [at 0.55 µM] (inactive)
C=CCOc1c(Br)cc(Br)cc1Br | inactive | 
C=C(C)C(=O)OC1CC(C)CC(C)(C)C1 (stereo not given) | inactive | 
CC(C)COC(=O)/C=C/c1ccccc1 | inactive | 
C=CC(C)(O)CC/C=C(\C)CC (stereo not given) | inactive | 
O=S(=O)(O)CCO | inactive | 
O=c1[nH]c(=O)c2ccccc2o1 | inactive | 
BrC/C=C/CBr | inactive | 

Structure (SMILES) | outcome | activity change, negative = cytotoxicity
CC1(N)CCC(C(C)(C)N)CC1 (stereo not given) | inactive | 
CC(=O)OC[C@H]1O[C@@H](OC(C)=O)[C@H](OC(C)=O)[C@@H]1OC(C)=O | inactive | 
CCCCCCCCCCCCCCCC(=O)NCCO | inactive | 
CCOC(=O)C(C)(C)C | inactive | 
CCCCC(=O)N(C)C | inactive | 
CNC(=O)NC | inactive | 
CCOc1ccc(NC(=O)OC(C)C)cc1OCC | inactive | 
CCCCCCCCCOCC1CO1 (stereo not given) | inactive | 
C1=CCC(c2ccccc2)CC1 (stereo not given) | inactive | 
O=C(/C=C/c1ccccc1)NCCO | inactive | 
CCCCC(CC)CNC(=O)CC(C)OC(=O)CCC(=O)O (stereo not given) | inactive | 
C=CCOc1c(Br)cc(C(C)(C)c2cc(Br)c(OCC=C)c(Br)c2)cc1Br | inactive | 
COc1ccc(N=Nc2cc(C)c(N=Nc3ccc(S(=O)(=O)O)cc3)cc2OC)cc1 | inactive | 
CC(C)COC(=O)CCCCC(=O)OCC(C)C | inactive | 
CC(=O)OCCCc1ccccc1 | inactive | 
Cc1cccc(C(=O)O)c1[N+](=O)[O-] | inactive | 
CCCCCCCCCCCCCCCCI | inactive | 
O=C(O)c1c(Cl)ccc(Cl)c1Cl | inactive | 
CC(C)(C)c1ccc(C=O)cc1 | inactive | 
O=S(=O)(O)SSS(=O)(=O)O | inactive | 
